ROC1-CUL1 inh = blocks human RBX1-Cullin-1 di-ubiquitin formation; in vitro K48 di-Ub FRET, acceptor:donor ratio, 45 min; inhibition, % at 10 µM; actives 0.6% (n = 140,000); AID 1347404; in the data active = inhibition above about 25%
* = called active by the depositor. Shown is part of a subset that was picked to be rich in hits.

SMILES | ROC1-CUL1 inh
c1cc2c(s1)CCN(c1nc3nonc3nc1N1CCOCC1)C2 | -4.2
O=C(Cn1cnc2ccccc2c1=O)Nc1nc2c(s1)CCCC2 | -0.6
Cc1ccc(N=C2CC(=NS(=O)(=O)c3cccs3)c3ccccc3C2=O)c(C)c1 | 8.1
CCN=C1CC=CC=C(C(=O)/C=C/c2ccc(Br)cc2)C1=O | 85.7*
COc1ccc(/C=C/C(=O)Nc2ccc(C)c(Cl)c2)cc1OC | 1.7
COC(=O)c1cc(-c2ccc(/C=C3/C(=O)NN(c4ccc(C)cc4)C3=O)o2)ccc1Cl | 13.0
CC(=O)Nc1c(Br)cc(C)cc1C(=O)O | -1.1
CN1/C(=C\C=C2/SC(=S)NC2=O)C(C)(C)c2ccccc21 | 34.2*
CC(=O)c1cc2c3c(c1)C1C=CCC1C(c1ccc([N+](=O)[O-])cc1)N3CC1CC=CC21 (stereo not drawn) | -1.8
Fc1cccc(C2Nc3cccc4cccc(c34)N2)c1 | -5.2
O=C(Nc1ccc(Oc2ccc(Cl)c3cccnc23)c(Cl)c1)c1ccc([N+](=O)[O-])cc1 | -2.6
COc1ccc2sc3ccccc3c(=O)c(=O)c2c1 | 0.0
CC(/C=C/C(=O)c1ccc(C)cc1)=C\c1ccccc1 | 0.6
COc1cccc(CN2CCCC3(CCN(C(=O)c4n[nH]c5c4CCC5)C3)C2=O)c1 (stereo not drawn) | 10.3
Cc1cccc(NC(=O)CSc2ncn(-c3ccccc3)n2)c1 | 3.6
O=C(NCCNC(c1ccccc1)(c1ccccc1)c1ccccc1)c1ccc(Cl)c([N+](=O)[O-])c1 | -2.6
CCOC(=O)N1CCc2c(sc3nc4n(c(=O)c23)N=C(c2ccc(Cl)cc2)CS4)C1 | -3.2
O=C(O)Cc1ccccc1Sc1ccc(Cl)cc1 | -11.7
Cc1ccc2c(c1)c1c3n2CCN(Cc2ccccc2)C3CCC1 (stereo not drawn) | 7.2
NCC1CCN(c2cnn(CCOC(=O)c3ccccc3)c(=O)c2)CC1 | 16.1
CCOC1(OCC)C(c2ccccc2OC)C(C#N)(C#N)C1(OCC)OCC (stereo not drawn) | -3.6
COc1ccc(NC2CCCN(C(=O)C3(C(N)=O)CC3)C2)cc1 (stereo not drawn) | -1.2
O=c1c2c(nc3cc(-c4ccccc4Cl)[nH]n13)CCCC2 | -0.8
COc1cc(Br)cc(/C=C2/C(=O)NC(=O)N(c3cc(C)cc(C)c3)C2=O)c1O | 5.3
Clc1ccc(-c2ccncn2)cc1Cl | 6.9
SMILES | ROC1-CUL1 inh
Cc1ccc(N2C(=O)/C(=C\c3ccc(-c4ccc(Cl)c(C(=O)O)c4)o3)C(=O)NC2=S)cc1 | 63.4*
COc1ccccc1NS(=O)(=O)c1ccc(NC(=O)/C=C/c2cnn(C)c2)cc1 | -3.2
CCOC(=O)C1CCN(S(=O)(=O)c2ccc(OCC)cc2)CC1 | 5.7
O=C(CN1C(=O)CCC1=O)OCC(=O)N(c1ccccc1)c1ccccc1 | -6.6
CC(C)(C)CC(=O)N1CCCC1C(=O)Nc1ccccc1Oc1cccnc1 (stereo not drawn) | 5.7
Cc1ccc(C2C(C#N)C(=N)SC(=N)C2C#N)o1 (stereo not drawn) | 39.9*
Cc1ccc2cc(C3=CCC(=O)O3)ccc2c1 | 20.0
O=C(c1ccccn1)N1CCC2(CCCN(Cc3cccc(F)c3F)C2)C1 (stereo not drawn) | 2.4
CC(C)c1ccc(/C=C/c2nc(N)[nH]c(=O)c2[N+](=O)[O-])cc1 | 4.8
CCCCC1(C)OC(=O)C(=Cc2ccc(-c3cc(C(=O)O)ccc3Cl)o2)C(=O)O1 (stereo not drawn) | 85.0*
COc1cnnc(SC(=N)N)c1OC | 1.5
Cc1cccc(NC(=O)CN2C(=O)S/C(=C/c3ccc(Br)s3)C2=O)c1 | 2.2
OCc1cn(CC2CCCN(Cc3ccc(-n4ccnc4)cc3)C2)nn1 (stereo not drawn) | -0.5
CCOc1cc(C2C(C(=O)c3cc4ccccc4o3)C(=O)C(=O)N2Cc2ccco2)ccc1O (stereo not drawn) | 2.8
COc1ccc(Cl)cc1NC(=O)c1ccc(CN2CCCCC2)cc1 | 6.6
O=C(Nc1cc2c3c(cccc3c1)CC2)c1ccccc1 | -15.8
CSc1nsc(SCSc2nc(SC)ns2)n1 | 36.1*
C=CCN1CCN(C(=O)C(C)Oc2ccc(Br)cc2)CC1 (stereo not drawn) | 6.2
C=CCn1c(CNc2cccc3ccccc23)nnc1SCC(=O)N/N=C/c1ccc(OC)cc1OC | 6.9
CSc1nc2sc3c(c2c(=O)n1N)CCCC3 | -1.3
O=C(Cc1cccs1)Nc1ccc(Cc2cccc(NC(=O)Cc3cccs3)c2C(=O)O)cc1C(=O)O | 26.9*

High-throughput results: PubChem BioAssay, Pan Lab, Icahn School of Medicine at Mount Sinai
